Measured values: the supplement of paper PMC12632987
Whole data set: some 2,300 sequences, median “median log2 fold change of GCK-ALFA target abundance (FLAG IP / Myc IP barcode read proportion)” near 0.095, cut for the lowest 2% near -0.47. What follows is part of a selection rich in the lowest values, with near analogues and random picks from the rest.

B1: LC3A_3_1411 (protein)
chain: LEERLAATEALLREAGHSEETLAAFRRLVELLLERGAEEEAERVLELVAEAKDISSEDLLAVLEEVIRALEEEGASPEEAVERLEELLRIARAEQEIEEL
B2: LC3A_147_452 (protein)
chain: ATYVITVDVLLRNDPELAERIEEEIKKIGEENGAEVEVEREEIQETPTTTEYFLRVTLKTTDEEKALKALQEVSELLDRTAEEHPESFLGAMISFEKIED
B3: LC3A_28_846 (protein)
chain: SKTEEDIEKALKEAKEAAKKGEPAVIELKVYKGDTEEEIEKIIEALEEIAEILKDLPNQAILINFEEVIDEEHQNKILDKAEEIEKKYPNVTVIIALPEE
B4: LC3A_28_844 (protein)
chain: SKTEKDIKEALERAKRAAEEGKSEVITIKVYKGDTEEEINKIIETLEEIAEILKDLPNQAILIDFEEKIDEEHQNKIIDKAEEIEKKYPNITVIIALPEE
B5: LC3A_28_842 (protein)
chain: SKTEENIKKALAEAKEAAEKGESKVITLKVYKGDTEEEIDKIIETLEEIAEILKDLPNQAIIIEFEEPIDPEHQDKIIDKAEEIEKKYPNITVIIALPEE
B6: LC3A_132_311 (protein)
chain: SEEKYKEIKEELEKKLKEAEKNIKDKEKVEKLLEEIRKLLEEAEEELSPEQVAELYDEVADRLWKLSQKALEAGQEDVALELDAAAIEAASRSLEAEKLI
B7: LC3A_free_46_2418 (protein)
chain: YRGIVEADLLGLTEEQVEEVIERVKEKAKRLEEEYGVKVEVEVEVEKNEDGTYFLRIKVTIEGEDREKVEKAANEVVDLLEKLADEYGAAMIISIEFEEL
B8: LC3A_147_515 (protein)
chain: MYEVDIDILVKREGEEEVLEELEEILEELREEGYEVEVLEKRIEREGDEVFIYVKVLIRAPTPEEAEKAVNRLISRLEELEEKHKDLILGSLISVEKIEP
B9: LC3A_147_484 (protein)
chain: MRVYVDVLVDDEETAEELVRLMEATVEELRAQGIRVELRVEIEEVEPGVYFVEIEVEIEAETEEEEQAAAQRVIDALEAFDEANKDRVLGTLISVEREER
B10: LC3A_132_312 (protein)
chain: MEEKYAEIKARLDALLDEAAANIKDKAKVQALLKEIKALLEEAEKELTPEQVAELYDYVADRLDALSQQALAAGQEDVALDLDAASIEAASRSLEAEKKI
B11: LC3A_free_8_2551 (protein)
chain: NSQEFAEKVSEIIDEAEEKVKKILTENGVDREKRLLLELLFGEIIIEVISLRDKSKEEIAKAAKEGLEEVKEEAESLDEETKAKVNAVIDEAEAKIEALL
B12: LC3A_28_1011 (protein)
chain: MSLIEKTKEEAKKAIEEAKKGEDAFLEVEITEEATEEEVKEVLEIIEETAEEISKIENVKLYIVVDFDGDQEKLDLITDGLEEIEEKYPNVSSIIAYDEK
B13: LC3A_28_1012 (protein)
chain: MSLIEATKKEAKAAIEEAKKGEDAFLEVTITEEATEEEVKEVLKIIEETAEEISKIPNVKLYVVIDFDGSQEKLDIITDRMEEIEKKYPNVSVVIAYDEK
B14: LC3A_28_1155 (protein)
chain: SAEVEEAKKLIDEDAERDKDEEEVYLEVKITSSVTVEEAREIMDHVEEVVEKLKDKKKIYVVVTFEEPVSQEVLDEVLRRAEEIEEKFPNVDVIIALPED
B15: LC3A_28_1147 (protein)
chain: SAEVEAAKKQIDEDAEKDKNEEEVYLNVTITSSMTKEEVEEIMDHVEEVVEKLKDKKKIYVVVTFTEPVSQEVLDTALEKGDEIEKKFPKVDVIVALPEY
B16: LC3A_28_1154 (protein)
chain: SANVEAAKKQIDEDAEKDKDEEEVYLNVTITSEDTVEEAKEIMEHVEEVVEKLKDKKKIYVVITFEEPVSQEVLDTVLEKAEEIEKKFPNVSVIIALPED
B17: LC3A_free_8_2523 (protein)
chain: ASQAFADAAVKILDELEEKLVKLLKEKGASRLDILEAELLVGSIIAEVISLVDESIEAILKSIKEGLEELVEELEEHKEEVTKLANEALKKIEEKAKELK
B18: LC3A_3_1539 (protein)
chain: LEEEIEAALALLREAGASEETLAAFREAAEALLERGYEEALRELIRETRELIDAPSELLLAFFEEVLALVRTSDLSEEELIAEIRRIARTTRNEAEIEEL
B19: LC3A_62_2043 (protein)
chain: MYLATVDVDILAKDEEAAEKIYEEIKKKLEELKKKDPNIKYEVKLDKENKYVSVTVTYEAETLEEAEKKAQEIEDELDEILEKNEDLIKAALISREITKL
B20: LC3A_28_882 (protein)
chain: SKALESAEKALEEVKKAVEAGDKEPLVLEVEAPSDEENTEKFLKLLEELAKEASKLPGVTIIVNIDSSVSQELRDKIIDKAEELEKKYPNVTIIIALPED
B21: LC3A_147_504 (protein)
chain: VKLEVYIDIITKNATEEVKEFVKEIEKELKEKGFEVKVKIKIEKLDEDTDYIEIEIEIKAETEEKAKEAANYIIDKFEEFEEKNKDKILGSLISVEIEKE
B22: LC3A_132_267 (protein)
chain: SEELFEEALEELKEILDKIVDLLKAGKDPSPAITELYNTALEYSEKLSLEETEELVEKTIEYAEKLFAERLDPNDVEARRTLDIIEMLLEGVLIEKELRS
B23: LC3A_132_266 (protein)
chain: SEELFEKALEELKEILDKIVEALKAGEDPSPLINELYEKAKEYAKKLSLEETEKLVEETIEYAEKLFKERLDPNDEEAIRTLDIIEMLLEGVLIEKELES
B24: LC3A_132_308 (protein)
chain: GEELAKKLIEIAKEALRLVKEDDSKEEEVLELLREAKELMEKLAKEASPELAAKTFEEVEEILIEISRLAAKKGWDEVSDEAFALAAEAAQLKSDAKKKL
B25: LC3A_free_46_2355 (protein)
chain: VKAEILIDLLHEDEEVLKKAVEEIKKAAKEIAKKYGLKVEIKEEISKLPDGSYYAEIEITLTGETKEKLEKAVTELINKIDEIAKKYNVAAIISYEIIEE
B26: LC3A_free_46_2426 (protein)
chain: VDIDVDLLLEGDDEEKLKAAVEEIKEAFKKIAEEYNAELEIEVEFSTDPDGNHFAHINIKITSDDLETQQKIANESIDSIDKIAEKYGVSYIISVDIEKK
B27: LC3A_17_555 (protein)
chain: MEELKKELEELLKELEKLVKELEKYDPEAAKKLKEKLKEAKKALEKGDLKKALKILKEVAEEAAEVFDSLEHIDPELMSILSMEAEGLLIEALSLEEKLE
B28: LC3A_17_554 (protein)
chain: SEELKEEIKRLLEELEALVEELEKYDPEAAKELRKKLEEAKKALEEGDLEEALKILKEVAEEAAERWDSLEHIDPERMSILSMEAEGLLIEALSLEEKLE
B29: LC3A_28_1027 (protein)
chain: SAAEKAIEKAREEARKQKAEGKDIYVTIEVTSSTTLEDAKTIVEGIREIVEEFKDEKNINIIIDVERGVSQEVIDTLADGAEEIEKEYPNVNIIIALEEE

target: MAP1LC3A, Q9H492; assay: median log2 fold change of GCK-ALFA target abundance (FLAG IP / Myc IP barcode read proportion) (log2 ratio); each designed protein is fused to an ALFA-tag nanobody in HEK293 cells to bring the named protein to FLAG-tagged glucokinase (GCK); Myc marks an untargeted standard; higher = target protein stabilised (more abundant); conditions: target protein: 3xFLAG-MCP-GCK-ALFA reporter; HEK293 landing pad (RPLP)
Procedure, shortened: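 Binders fused to an ALFA nanobody were recombined as a library into HEK293 landing-pad cells, which were induced with 2 μg mL^−1 doxycycline and then transfected to express a FLAG-tagged target and a Myc-tagged standard. After 48 h, circular RNA barcodes recovered by anti-FLAG and anti-Myc immunoprecipitation of lysates were reverse transcribed, amplified and sequenced. Each binder's target abundance is the median log2 ratio of FLAG to Myc barcode read proportions, from barcodes present at ≥10^−7 in both replicates, binders carrying ≥3 barcodes per replicate, a 10^−6 pseudocount and pooled replicates.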

Binder | median log2 fold change
B1 | 0.212
B2 | -0.0647
B3 | -0.293
B4 | -0.471
B5 | -0.297
B6 | 0.256
B7 | 0.196
B8 | -0.205
B9 | -0.559
B10 | 0.361
B11 | -0.172
B12 | -0.21
B13 | -0.527
B14 | -0.446
B15 | -0.475
B16 | -0.142
B17 | -0.0394
B18 | 0.318
B19 | 0.16
B20 | -0.094
B21 | -0.32
B22 | -0.528
B23 | 0.165
B24 | 0.14
B25 | -0.335
B26 | 0.0526
B27 | -0.476
B28 | 0.24
B29 | 0.173
